# Source: the supplement of paper PMC11732987, “Enantioselective OTUD7B fragment discovery through chemoproteomics screening and high-throughput optimisation” (Communications Chemistry, 2025)
# Values without a mark were called inactive.
# Experiments:
# Assay in all cases: log2 ratio of Biotin-Ahx-Ub-VS probe labelling (fragment/DMSO); higher = less target engagement (more negative = stronger competition), active = hit call of the paper (q ≤ 0.05, log2 ratio ≤ -1)
# Details in all cases: compound concentration: 200 uM; treatment time: 3 h
# ALG13 = molecular target: T1, ALG13 (UniProt Q9NP73)
# T1 sequence (whole entry): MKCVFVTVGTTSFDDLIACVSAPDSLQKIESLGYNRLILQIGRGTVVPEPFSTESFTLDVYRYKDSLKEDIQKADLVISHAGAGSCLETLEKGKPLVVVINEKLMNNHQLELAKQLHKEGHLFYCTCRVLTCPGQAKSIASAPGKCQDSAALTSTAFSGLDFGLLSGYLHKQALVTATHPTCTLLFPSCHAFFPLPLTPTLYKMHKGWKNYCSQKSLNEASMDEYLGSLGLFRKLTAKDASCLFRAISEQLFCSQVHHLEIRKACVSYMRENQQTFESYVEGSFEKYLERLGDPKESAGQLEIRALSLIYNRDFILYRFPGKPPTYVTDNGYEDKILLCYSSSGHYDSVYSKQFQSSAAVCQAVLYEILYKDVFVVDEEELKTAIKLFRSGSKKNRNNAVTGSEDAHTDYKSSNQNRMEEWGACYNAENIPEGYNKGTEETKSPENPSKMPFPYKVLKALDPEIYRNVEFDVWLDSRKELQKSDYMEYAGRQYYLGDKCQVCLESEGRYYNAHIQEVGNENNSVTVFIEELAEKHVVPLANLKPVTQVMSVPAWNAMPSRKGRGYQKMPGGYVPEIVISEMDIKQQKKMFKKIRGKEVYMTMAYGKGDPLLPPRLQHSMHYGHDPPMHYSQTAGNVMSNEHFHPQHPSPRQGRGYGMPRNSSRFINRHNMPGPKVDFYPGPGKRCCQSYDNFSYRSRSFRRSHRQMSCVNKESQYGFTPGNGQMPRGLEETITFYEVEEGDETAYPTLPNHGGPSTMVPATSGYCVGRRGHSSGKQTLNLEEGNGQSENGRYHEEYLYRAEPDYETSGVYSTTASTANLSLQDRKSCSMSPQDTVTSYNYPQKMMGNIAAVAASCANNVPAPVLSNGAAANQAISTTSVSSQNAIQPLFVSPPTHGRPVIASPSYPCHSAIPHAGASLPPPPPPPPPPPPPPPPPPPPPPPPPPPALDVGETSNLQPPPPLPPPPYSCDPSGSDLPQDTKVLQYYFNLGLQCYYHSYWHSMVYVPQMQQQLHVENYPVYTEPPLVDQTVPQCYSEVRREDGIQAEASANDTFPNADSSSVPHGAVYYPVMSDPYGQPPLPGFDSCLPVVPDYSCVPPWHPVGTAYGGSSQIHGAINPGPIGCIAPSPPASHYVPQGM
# Procedure, shortened: (§1)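 HEK293T lysate (495 µg per sample, in Tris/CHAPS/IGEPAL buffer with protease inhibitors) was treated in triplicate with fragment at 200 µM or with DMSO for 3 h. It was then treated with Biotin-Ahx-Ub-VS (0.5 µM final) for 1 h. Labelled DUBs were NeutrAvidin-enriched, digested with LysC and trypsin, and run by diaPASEF LC-MS/MS. Spectronaut label-free quantities were global-median-normalised. Values are average log2 ratios fragment/DMSO by unpaired t-test, using proteins with ≥2 unique peptides.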
# ATXN3 = ATXN3 (UniProt P54252)
# Procedure, shortened: as §1
# BAP1 = molecular target: T2, BAP1 (UniProt Q92560)
# T2 sequence (whole entry): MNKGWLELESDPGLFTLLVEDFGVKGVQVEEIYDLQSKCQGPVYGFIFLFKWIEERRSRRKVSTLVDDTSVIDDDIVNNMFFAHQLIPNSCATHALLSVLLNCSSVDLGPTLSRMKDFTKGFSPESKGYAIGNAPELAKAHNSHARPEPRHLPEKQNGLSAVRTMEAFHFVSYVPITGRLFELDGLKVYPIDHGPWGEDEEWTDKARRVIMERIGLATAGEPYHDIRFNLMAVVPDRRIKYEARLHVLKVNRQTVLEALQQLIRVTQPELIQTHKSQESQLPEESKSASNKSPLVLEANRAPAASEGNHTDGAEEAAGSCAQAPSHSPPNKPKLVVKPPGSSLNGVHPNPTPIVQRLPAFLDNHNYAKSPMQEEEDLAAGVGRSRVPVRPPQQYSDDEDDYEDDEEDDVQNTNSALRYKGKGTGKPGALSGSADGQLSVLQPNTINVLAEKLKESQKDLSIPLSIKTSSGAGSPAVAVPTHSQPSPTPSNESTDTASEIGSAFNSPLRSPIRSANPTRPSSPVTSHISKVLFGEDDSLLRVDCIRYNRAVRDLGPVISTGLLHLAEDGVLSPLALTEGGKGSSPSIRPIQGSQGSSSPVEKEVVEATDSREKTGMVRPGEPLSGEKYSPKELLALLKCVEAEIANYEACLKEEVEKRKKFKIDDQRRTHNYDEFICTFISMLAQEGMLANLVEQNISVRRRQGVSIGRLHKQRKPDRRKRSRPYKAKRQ
# Procedure, shortened: as §1
# EIF3F = EIF3F (UniProt O00303)
# Procedure, shortened: as §1
# EIF3H = EIF3H (UniProt O15372)
# Procedure, shortened: as §1
# FAM105A = molecular target: T3, FAM105A (UniProt Q9NUU6)
# T3 sequence (whole entry): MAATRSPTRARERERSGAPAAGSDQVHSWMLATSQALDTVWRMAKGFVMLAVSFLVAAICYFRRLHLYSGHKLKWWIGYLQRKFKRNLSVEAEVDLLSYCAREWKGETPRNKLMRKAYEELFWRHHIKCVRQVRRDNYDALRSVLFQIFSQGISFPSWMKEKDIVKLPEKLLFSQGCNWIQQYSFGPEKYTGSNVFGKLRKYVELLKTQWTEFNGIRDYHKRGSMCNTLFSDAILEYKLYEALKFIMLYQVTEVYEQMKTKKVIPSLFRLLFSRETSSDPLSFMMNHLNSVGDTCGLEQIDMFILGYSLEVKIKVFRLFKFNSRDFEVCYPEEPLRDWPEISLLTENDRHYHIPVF
# Procedure, shortened: as §1
# OTUB1 = OTUB1 (UniProt Q96FW1)
# Procedure, shortened: as §1
# OTUD4 = molecular target: T4, OTUD4 (UniProt Q01804)
# T4 sequence (whole entry): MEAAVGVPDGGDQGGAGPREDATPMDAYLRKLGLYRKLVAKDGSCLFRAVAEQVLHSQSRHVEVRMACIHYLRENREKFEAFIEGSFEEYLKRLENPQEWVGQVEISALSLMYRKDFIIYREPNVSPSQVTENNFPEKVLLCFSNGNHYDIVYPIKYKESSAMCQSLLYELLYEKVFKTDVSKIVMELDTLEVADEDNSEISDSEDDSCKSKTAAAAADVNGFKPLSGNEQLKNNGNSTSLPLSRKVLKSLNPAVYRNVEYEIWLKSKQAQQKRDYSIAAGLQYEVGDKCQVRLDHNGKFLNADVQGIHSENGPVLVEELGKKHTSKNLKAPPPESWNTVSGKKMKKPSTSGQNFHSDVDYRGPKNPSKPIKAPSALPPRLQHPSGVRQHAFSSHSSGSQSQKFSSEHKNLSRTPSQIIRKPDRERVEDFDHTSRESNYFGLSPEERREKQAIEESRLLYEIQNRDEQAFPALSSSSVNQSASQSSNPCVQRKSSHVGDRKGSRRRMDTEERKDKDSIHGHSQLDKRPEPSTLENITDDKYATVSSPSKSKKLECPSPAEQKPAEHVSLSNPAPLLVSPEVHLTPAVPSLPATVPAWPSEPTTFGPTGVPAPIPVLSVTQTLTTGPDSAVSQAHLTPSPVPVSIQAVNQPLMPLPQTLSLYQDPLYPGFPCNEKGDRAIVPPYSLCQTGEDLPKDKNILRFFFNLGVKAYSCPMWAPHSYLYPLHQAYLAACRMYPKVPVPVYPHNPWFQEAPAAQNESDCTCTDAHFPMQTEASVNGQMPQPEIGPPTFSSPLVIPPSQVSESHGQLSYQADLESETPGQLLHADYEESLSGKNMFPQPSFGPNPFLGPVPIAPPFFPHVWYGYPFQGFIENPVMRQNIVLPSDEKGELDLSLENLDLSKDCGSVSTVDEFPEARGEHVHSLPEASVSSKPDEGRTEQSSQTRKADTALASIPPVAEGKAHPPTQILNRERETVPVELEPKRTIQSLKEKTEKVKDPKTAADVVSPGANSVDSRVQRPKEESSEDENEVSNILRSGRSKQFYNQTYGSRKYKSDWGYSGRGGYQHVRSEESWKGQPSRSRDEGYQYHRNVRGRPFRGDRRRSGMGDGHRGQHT
# Procedure, shortened: as §1
# OTUD5 = molecular target: T5, OTUD5 (UniProt Q96G74)
# T5 sequence (whole entry): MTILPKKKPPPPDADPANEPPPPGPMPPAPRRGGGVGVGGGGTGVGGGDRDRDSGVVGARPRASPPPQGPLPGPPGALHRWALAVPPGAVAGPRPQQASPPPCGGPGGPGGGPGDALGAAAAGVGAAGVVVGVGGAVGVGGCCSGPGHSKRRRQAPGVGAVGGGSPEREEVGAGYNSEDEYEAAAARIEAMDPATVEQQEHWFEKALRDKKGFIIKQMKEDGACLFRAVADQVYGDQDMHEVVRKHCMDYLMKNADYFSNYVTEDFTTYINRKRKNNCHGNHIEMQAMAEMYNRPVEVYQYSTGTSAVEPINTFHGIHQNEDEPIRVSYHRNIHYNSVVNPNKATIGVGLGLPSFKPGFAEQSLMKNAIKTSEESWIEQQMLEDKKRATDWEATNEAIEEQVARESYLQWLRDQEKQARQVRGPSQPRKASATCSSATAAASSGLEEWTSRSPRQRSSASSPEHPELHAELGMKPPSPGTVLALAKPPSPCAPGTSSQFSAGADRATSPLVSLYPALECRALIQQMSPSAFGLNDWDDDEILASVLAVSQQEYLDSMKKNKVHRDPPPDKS
# Procedure, shortened: as §1
# Chain of OTUB1 (Q96FW1 whole entry): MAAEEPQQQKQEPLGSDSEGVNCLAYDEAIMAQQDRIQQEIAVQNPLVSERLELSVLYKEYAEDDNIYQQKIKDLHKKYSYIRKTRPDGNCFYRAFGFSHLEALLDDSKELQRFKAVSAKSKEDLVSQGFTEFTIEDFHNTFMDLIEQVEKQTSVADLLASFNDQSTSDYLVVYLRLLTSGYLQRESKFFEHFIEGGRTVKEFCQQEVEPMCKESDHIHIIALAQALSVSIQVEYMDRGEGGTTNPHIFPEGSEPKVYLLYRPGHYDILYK
# Chain of EIF3F (O00303 whole entry): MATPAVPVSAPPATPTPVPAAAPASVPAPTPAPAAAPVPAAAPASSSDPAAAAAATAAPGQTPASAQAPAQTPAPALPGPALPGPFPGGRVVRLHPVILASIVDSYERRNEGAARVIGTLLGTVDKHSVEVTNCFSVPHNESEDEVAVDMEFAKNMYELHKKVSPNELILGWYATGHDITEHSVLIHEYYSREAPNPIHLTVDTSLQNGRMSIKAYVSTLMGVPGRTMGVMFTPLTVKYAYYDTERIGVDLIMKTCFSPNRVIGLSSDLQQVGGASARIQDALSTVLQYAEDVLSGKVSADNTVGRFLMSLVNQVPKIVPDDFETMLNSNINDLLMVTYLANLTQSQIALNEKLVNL
# Chain of ATXN3 (P54252 whole entry): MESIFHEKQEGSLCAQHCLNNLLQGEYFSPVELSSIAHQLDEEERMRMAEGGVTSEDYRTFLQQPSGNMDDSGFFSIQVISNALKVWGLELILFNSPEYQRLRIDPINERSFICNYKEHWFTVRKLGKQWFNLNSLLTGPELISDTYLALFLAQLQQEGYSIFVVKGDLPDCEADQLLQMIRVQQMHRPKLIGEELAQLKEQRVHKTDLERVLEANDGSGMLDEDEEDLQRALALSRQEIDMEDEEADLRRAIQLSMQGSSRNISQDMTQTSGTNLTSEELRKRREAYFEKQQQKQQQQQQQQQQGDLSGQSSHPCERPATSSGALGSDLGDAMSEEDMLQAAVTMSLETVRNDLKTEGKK
# Chain of EIF3H (O15372 whole entry): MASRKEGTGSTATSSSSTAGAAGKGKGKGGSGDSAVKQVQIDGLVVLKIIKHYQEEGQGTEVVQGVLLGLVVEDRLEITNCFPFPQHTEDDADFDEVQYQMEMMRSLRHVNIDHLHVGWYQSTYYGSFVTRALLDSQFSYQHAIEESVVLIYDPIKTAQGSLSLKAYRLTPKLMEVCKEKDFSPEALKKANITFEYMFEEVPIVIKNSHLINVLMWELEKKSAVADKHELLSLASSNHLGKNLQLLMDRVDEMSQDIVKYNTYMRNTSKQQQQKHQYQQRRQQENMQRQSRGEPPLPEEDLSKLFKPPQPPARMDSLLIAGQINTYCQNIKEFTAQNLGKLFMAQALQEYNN
smiles,measurement,setting,value
Cc1conc1C1CN(C(=O)CCl)C1,log2 ratio of Biotin-Ahx-Ub-VS probe labelling,ALG13,0.0664
same,log2 ratio of Biotin-Ahx-Ub-VS probe labelling,ATXN3,-0.85
same,log2 ratio of Biotin-Ahx-Ub-VS probe labelling,BAP1,-1.76 (active)
same,log2 ratio of Biotin-Ahx-Ub-VS probe labelling,EIF3F,-0.671
same,log2 ratio of Biotin-Ahx-Ub-VS probe labelling,EIF3H,0.138
same,log2 ratio of Biotin-Ahx-Ub-VS probe labelling,FAM105A,0.111
same,log2 ratio of Biotin-Ahx-Ub-VS probe labelling,OTUB1,-0.109
same,log2 ratio of Biotin-Ahx-Ub-VS probe labelling,OTUD4,-0.837
same,log2 ratio of Biotin-Ahx-Ub-VS probe labelling,OTUD5,-0.861
